{"source": "PubChem BioAssay AID602281", "about": "(The Scripps Research Institute Molecular Screening Center, 2012)", "note": "Among all 360,000 compounds or so, about 2,900 (0.81%) were called active. This excerpt belongs to a sample that is enriched for actives. A number with no mark means an inactive call.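 Rule for the calls: active = inhibition above the mean inhibition across every tested compound plus 3 SD (cut at about 22% in these data); inactive = the rest.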", "data": [{"molecular_target": "Perilipin-5 (Homo sapiens) + 1-acylglycerol-3-phosphate O-acyltransferase ABHD5 (Homo sapiens) (UniProt Q00G26+Q8WTS1)", "sequence (Q00G26 whole entry, looked up)": "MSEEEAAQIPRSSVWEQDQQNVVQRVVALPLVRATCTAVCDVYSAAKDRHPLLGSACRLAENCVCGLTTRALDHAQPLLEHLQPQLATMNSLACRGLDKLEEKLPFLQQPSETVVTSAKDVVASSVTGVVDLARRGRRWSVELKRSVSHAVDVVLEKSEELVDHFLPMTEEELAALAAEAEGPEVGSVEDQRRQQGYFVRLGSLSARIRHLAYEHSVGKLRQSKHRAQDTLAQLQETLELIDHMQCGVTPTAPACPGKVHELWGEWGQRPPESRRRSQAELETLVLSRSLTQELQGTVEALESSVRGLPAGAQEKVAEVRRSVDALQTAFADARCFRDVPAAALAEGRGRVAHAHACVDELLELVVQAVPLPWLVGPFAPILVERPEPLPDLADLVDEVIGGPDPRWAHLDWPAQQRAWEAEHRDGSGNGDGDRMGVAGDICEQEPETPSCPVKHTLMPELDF", "sequence (Q8WTS1 whole entry, looked up)": "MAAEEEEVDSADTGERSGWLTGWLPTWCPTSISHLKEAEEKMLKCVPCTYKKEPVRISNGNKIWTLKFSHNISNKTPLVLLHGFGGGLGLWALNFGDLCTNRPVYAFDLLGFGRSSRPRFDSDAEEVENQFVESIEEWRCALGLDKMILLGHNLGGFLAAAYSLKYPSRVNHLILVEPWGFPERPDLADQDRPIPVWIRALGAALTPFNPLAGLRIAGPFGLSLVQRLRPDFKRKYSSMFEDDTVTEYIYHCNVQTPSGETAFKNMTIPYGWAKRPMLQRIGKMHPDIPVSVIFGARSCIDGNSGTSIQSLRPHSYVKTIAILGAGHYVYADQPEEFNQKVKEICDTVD", "assay": "ABHD5-PLIN5 interaction inhibitors, primary screen, cell lysate, split luciferase complementation, luminescence (AID 602281);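 note: 0% = DMSO only wells and the 100% control is not disclosed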", "details": "Split G. princeps luciferase complementation, 4 h, at 4 µM, active compounds read high", "values": [{"smiles": "CN1c2ccc(C=O)c3c(C=O)ccc(c23)N(C)C1(C)C", "inhibition": "7.33%"}, {"smiles": "COc1ccccc1/C=C/C(=O)NC1CC2CCC1C2", "note": "(configuration not stated)", "inhibition": "-5.4%"}, {"smiles": "COC(C/C=C/C(=O)[C@@H](C)OCc1ccccc1)OC", "inhibition": "24.4% (active)"}, {"smiles": "CCOC(=O)C(Cc1ccc(N)cc1)N1C(=O)c2ccccc2C1=O", "note": "(configuration not stated)", "inhibition": "-1%"}, {"smiles": "O=C(CC(=O)c1cccnc1)c1ccccc1", "inhibition": "-23.9%"}, {"smiles": "COc1ccc(C(C[N+](=O)[O-])n2nc(C)cc2C)cc1", "note": "(configuration not stated)", "inhibition": "54.3% (active)"}, {"smiles": "c1ccc(CC2CCN(c3nc4ccccc4n4cnnc34)CC2)cc1", "inhibition": "-9.78%"}, {"smiles": "Cc1ccsc1C(=O)NC1CCCCC1C", "note": "(configuration not stated)", "inhibition": "4.79%"}, {"smiles": "O=C(Nc1ccc(F)cc1)C(CCc1ccccc1)N1CCN(CC(=O)N2CCCC2)CC1", "note": "(configuration not stated)", "inhibition": "-3.25%"}, {"smiles": "Cc1cc(C)cc(OCC(=O)NCc2cc(C)nc3ccccc23)c1", "inhibition": "0.84%"}, {"smiles": "Cc1noc(C)c1COc1ccccc1C(=O)N(C)CC(=O)Nc1cccc(F)c1", "inhibition": "8.24%"}, {"smiles": "Nc1cc(N2CCCCCC2)c2nonc2c1[N+](=O)[O-]", "inhibition": "3.02%"}, {"smiles": "COc1cc(C)c(C)cc1S(=O)(=O)N1CCCc2ccccc21", "inhibition": "3.45%"}, {"smiles": "Cc1ccc(CS(=O)(=O)c2ncc(Cl)c(C(=O)Nc3nnc(C)s3)n2)cc1", "inhibition": "43.2% (active)"}, {"smiles": "COc1ccc(-c2cc3n(n2)CCc2nc4ccccc4n2-3)cc1", "inhibition": "5.6%"}, {"smiles": "COc1ccc(CCNC(=O)Nc2ccc3c(c2)c(=O)n(C)n3C)cc1OC", "inhibition": "3.03%"}, {"smiles": "Cc1nc(-c2ccccc2)sc1-c1nc(-c2ccccc2)ncc1S(=O)(=O)c1ccccc1", "inhibition": "2.52%"}, {"smiles": "O=S(=O)(NC1CC1)c1ccc(F)c(F)c1", "inhibition": "7.64%"}, {"smiles": "O=C(/C=C(O)/C=C/c1ccc(O)cc1)/C=C/c1ccc(O)cc1", "inhibition": "35.1% (active)"}, {"smiles": "CSc1ccc(CN2CCC2(C)C(=O)NCc2ccccc2Br)cc1", "note": "(configuration not stated)", "inhibition": "-5.69%"}, {"smiles": "COc1ccccc1C(=O)C(O)c1ccccc1OC", "note": "(configuration not stated)", "inhibition": "4.01%"}, {"smiles": "C[C@H](CO)N1C[C@H](C)[C@@H](CN(C)Cc2ccc(-c3ccccc3)cc2)Oc2ccc(NC(=O)Cn3cnnn3)cc2C1=O", "inhibition": "1.64%"}, {"smiles": "COc1cc(C2/C(=C(\\O)c3ccc4c(c3)CC(C)O4)C(=O)C(=O)N2Cc2ccco2)ccc1O", "note": "(configuration not stated)", "inhibition": "11.1%"}, {"smiles": "CCCOc1ccc(C(=O)C(CCC(CNCC)C(=O)c2ccc(OCCC)cc2)CNCC)cc1", "note": "(configuration not stated)", "inhibition": "34.9% (active)"}, {"smiles": "O=C(NC1CCN(S(=O)(=O)c2ccc(F)cc2)CC1)c1ccccc1", "inhibition": "4.55%"}, {"smiles": "CSc1ccccc1OCc1cc(C(=O)N2C[C@H]3CC[C@H]2C3)no1", "inhibition": "-0.37%"}, {"smiles": "COc1ccc(C(CNC(=O)COc2ccc([N+](=O)[O-])cc2)N2CCCCC2)cc1", "note": "(configuration not stated)", "inhibition": "-7.05%"}, {"smiles": "CN(C)NC(=O)c1csnc1-c1c(Cl)cccc1Cl", "inhibition": "-5.5%"}, {"smiles": "N#Cc1ccc(C(=O)OCC(=O)NC(=O)NC2CCCCC2)cc1", "inhibition": "-1.6%"}, {"smiles": "CCN1CCN(C(=O)Cn2nc(C)n3c(cc4c(OC)cccc43)c2=O)CC1", "inhibition": "0.48%"}, {"smiles": "O=c1oc2c(CN3CCCCC3)c(O)ccc2c2c1CCCCC2", "inhibition": "-1.69%"}, {"smiles": "CCc1ccc(N(CC(=O)NCc2cccnc2)S(=O)(=O)c2ccccc2)cc1", "inhibition": "8.86%"}, {"smiles": "CC(C)(C)NC(=O)C(CCc1ccccc1)n1c(=O)c(-c2ccccc2)nc2ccccc21", "note": "(configuration not stated)", "inhibition": "22.9% (active)"}, {"smiles": "c1ccc2c(c1)C(=NC1CCCCC1)NC2=NC1CCCCC1", "inhibition": "10.2%"}, {"smiles": "O=C(O)c1ccc2c(c1)C(=O)N(c1ccc(/C=C/C(=O)c3ccccc3)cc1)C2=O", "inhibition": "50.4% (active)"}, {"smiles": "N#Cc1ccc(-c2nc3c(Cl)cc(C(F)(F)F)cn3c2Cc2ccccc2C(F)(F)F)cc1", "inhibition": "0.66%"}, {"smiles": "Fc1ccc(CNCc2ccc(Br)cc2)cc1", "inhibition": "3.28%"}, {"smiles": "CSc1nc(N(C)NC(=O)c2cccc(C)c2)c2ccccc2n1", "inhibition": "-6.13%"}, {"smiles": "Cc1cc(C)c(NC(=O)CN2C(=O)NC(Cc3ccccc3)C2=O)c(C)c1", "note": "(configuration not stated)", "inhibition": "3.3%"}, {"smiles": "CC1(C(=O)NS(=O)(=O)c2ccccc2)CCN1C(=O)C/C=C/c1ccccc1", "note": "(configuration not stated)", "inhibition": "11%"}, {"smiles": "COC1=NC2=NCCN2C(OC)=N1", "inhibition": "7.21%"}, {"smiles": "CS(=O)(=O)N1CCCCC1c1cc(C(=O)NCc2ccccc2)no1", "note": "(configuration not stated)", "inhibition": "-1.92%"}, {"smiles": "CCCCc1cc2c(s1)CCCC/C2=N/O", "inhibition": "-9.56%"}, {"smiles": "COC(=O)[C@@]1(Cc2ccc(F)cc2)[C@H]2c3cc(C(=O)N4CCCC4)n(Cc4ccc(OC(F)(F)F)cc4)c3C[C@H]2CN1C(=O)c1ccccc1", "inhibition": "22.3% (active)"}, {"smiles": "Cc1ccc(-c2c(N)nc3ncccn23)cc1", "inhibition": "-3.59%"}, {"smiles": "Cc1cccc(C(=O)Nc2ccc(C(=O)/C=C/c3cccs3)cc2)c1", "inhibition": "12.6%"}, {"smiles": "COc1ccc(C(=O)CCc2ccccc2O)c(OC)c1", "inhibition": "0.27%"}, {"smiles": "C/C(=N\\NS(=O)(=O)c1ccc(Cl)cc1)c1ccc(NC(=O)c2ccco2)cc1", "inhibition": "-4.17%"}, {"smiles": "CCCn1c(N)c(N(CCOC)C(=O)C2CCCC2)c(=O)[nH]c1=O", "inhibition": "-0.19%"}, {"smiles": "CCC(O)C1CCN(Cc2cn(-c3ccc(OC)cc3)nc2-c2cccc(F)c2)CC1", "note": "(configuration not stated)", "inhibition": "8.4%"}, {"smiles": "Cc1ccnc(SCCn2c(N(C)Cc3ccccc3)nc3c2c(=O)n(C)c(=O)n3C)n1", "inhibition": "-0.81%"}, {"smiles": "O=C(CN(c1cc(C(F)(F)F)ccc1Cl)S(=O)(=O)c1ccccc1)NCc1cccnc1", "inhibition": "3.26%"}, {"smiles": "Cc1ccn2c(=O)nc(SCC(=O)NCc3ccc4c(c3)OCO4)nc2c1", "inhibition": "-8.67%"}, {"smiles": "CC(C=Cc1ccccc1)=NNS(=O)(=O)c1ccc([N+](=O)[O-])cc1", "inhibition": "1.47%"}, {"smiles": "CCO[C@H]1OC(C(=O)Nc2ccccc2)=C[C@@H](C2CC2)[C@@H]1CCCO", "inhibition": "-3.76%"}, {"smiles": "COc1ccc(/C(O)=C2/C(=O)C(=O)N(CCCN(C)C)C2c2ccccc2)cc1OC", "note": "(configuration not stated)", "inhibition": "-4.94%"}, {"smiles": "O=C(c1ccc(Cl)c(S(=O)(=O)N2CCCCCC2)c1)N1CCN(c2ccc(O)cc2)CC1", "inhibition": "1.37%"}, {"smiles": "Cc1c(NC(=O)c2cc(-c3ccc(Cl)s3)nc3ccccc23)c(=O)n(-c2ccccc2)n1C", "inhibition": "0.07%"}, {"smiles": "CCN(C(=O)c1ccc(Br)cc1)c1ccccc1", "inhibition": "0.98%"}, {"smiles": "Cc1cc(-c2n[nH]c(=S)n2/N=C/C(Br)=C/c2ccccc2)n[nH]1", "inhibition": "62.1% (active)"}, {"smiles": "COc1ccc(CN2CCC(C)(Oc3cccc(F)c3)C2)c2ccccc12", "note": "(configuration not stated)", "inhibition": "1.04%"}, {"smiles": "Cc1nnnn1/C(=C\\c1ccccc1)C(=O)OCC(=O)N1CC2(C)CC1CC(C)(C)C2", "note": "(configuration not stated)", "inhibition": "38.6% (active)"}]}]}
